Where “and” joins values, the source holds several entries; their conditions need not be identical. Identical values can stand only once. ± gives the standard deviation of the averaged measurements.
Experiments:
Conditions in all cases: concentration: 10 µM; 24 h
[1] = system: HCC1569; assay: cell number relative to DMSO (% of DMSO); higher = more cells (less growth inhibition / toxicity)
Outline: (§1)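 H1.0 nuclear intensity or cell number is stated as percent of the plate control, based on the median of replicates, and HCC1569 values were smoothed for positional effects. These came from HCC1569 and TDF cells treated with compounds at 10 µM for 24 h at 37 °C in triplicate, then fixed in 3.7% formaldehyde and stained with a rabbit anti-H1.0 antibody, an AlexaFluor 647 secondary and DAPI.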

[2] = system: TDF; assay: as above
Outline: as §1

[3] = system: TDF; assay: H1.0 immunofluorescence intensity relative to DMSO (% of DMSO); higher = stronger H1.0 induction, active = 120 or more
Outline: as §1

[4] = system: HCC1569; assay: H1.0 immunofluorescence intensity relative to DMSO (% of DMSO); higher = stronger H1.0 induction, active = 140 or more
Outline: as §1
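For H1.0 immunofluorescence intensity relative to DMSO in this document: TDF is a line of transformed human dermal fibroblasts of mesenchymal origin.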
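For cell number relative to DMSO in this document: TDF denotes transformed human dermal fibroblasts of mesenchymal origin.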

Compound | cell number [1] | cell number [2] | H1.0 immunofluorescence intensity [3] | H1.0 immunofluorescence intensity [4]
CCCCCCCCCC(=O)OCC(CO)OC(=O)CCCCCCCCC (stereo not given) [1,2-Didecanoyl-glycerol (10:0)] | 102 | 98.8 | 98.3 (inactive) | 101 (inactive)
CCC1(O)CC2CN(CCc3c([nH]c4ccccc34)C(C(=O)OC)(c3cc4c(cc3OC)N(C)C3C(O)(C(=O)OC)C(OC(C)=O)C5(CC)C=CCN6CCC43C65)C2)C1.O=S(=O)(O)O (stereo not given) [Vinblastine sulfate salt] | 48.9 | 16.8 | 152 (active) | 132 (inactive)
c1ccc(C(OC2CCN(CCCc3nn[nH]n3)CC2)c2ccccc2)cc1 [4-(benzhydryloxy)-1-[3-(1H-tetraazol-5-yl)propyl]piperidine] | 104 | 102 | 92.8 (inactive) | 107 (inactive)
COc1ccc(CC(N)C(=O)NC2C(CO)OC(n3cnc4c(N(C)C)ncnc43)C2O)cc1 (stereo not given) [Puromycin] | 24.1 ± 7.4 | 99.2 ± 15 | 94 (inactive) | 90.9 (inactive)
COc1cc2ncnc(Nc3ccc(F)c(Cl)c3)c2cc1OCCCN1CCOCC1 | 80.2 | 101 | 105 (inactive) | 112 (inactive)
COc1cccc2c1C1CN(CCCCn3c(=O)[nH]c4c(sc5ncc(-c6ccccc6)nc54)c3=O)CC1CO2.Cl (stereo not given) [Fiduxosin hydrochloride] | 88.8 | 103 | 102 (inactive) | 116 (inactive)
Oc1ccc(O)cc1 [Hydroquinone] | 74.9 ± 1.1 | 76.8 ± 3.5 | 97.3 (inactive) | 118 (inactive)
CCCCCC=CCC=CC=CC=CCC(=O)CCCC(=O)O [5-Ketoeicosatetraenoic acid] | 99.9 | 95.5 | 98.1 (inactive) | 96.5 (inactive)
COc1ccc(Nc2nc(N)nc(CN3CCCCC3)n2)cc1 | 102 | 90.5 | 96.9 (inactive) | 94.5 (inactive)
CC(C)(C)c1ccc(S(=O)(=O)Nc2ccc(-n3ccnc3)cc2)cc1 [Stem-Cell Factor/c-Kit Inhibitor, ISCK03] | 100 | 102 | 103 (inactive) | 99.6 (inactive)
CCc1nn(CCCN2CCN(c3cccc(Cl)c3)CC2)c(=O)n1CCOc1ccccc1 [Nefazodone] | 98.9 | 100 | 95.5 (inactive) | 110 (inactive)
Cc1ccc(NC(=O)c2cccc(N(C)C)c2)cc1NC(=O)c1ccc(O)cc1 | 92.1 and 95.3 | 100 and 94.1 | 96.7 (inactive) and 105 (inactive) | 110 (inactive) and 119 (inactive)
CN=C(NC#N)Nc1ccc(C2=NNC(=O)CC2C)cc1 (stereo not given) [Siguazodan] | 103 | 104 | 95.4 (inactive) | 115 (inactive)
CC12CCC(=O)C=C1CCC1C2C(O)CC2(C)C1CCC2(O)C(=O)CO (stereo not given) [Hydrocortisone] | 98.68 ± 0.34 | 102 ± 9.9 | 86.3 (inactive) | 105 (inactive)
O=C(O)CP(=O)(O)O [Phosphonoacetic acid] | 101 | 109 | 95.9 (inactive) | 96.9 (inactive)
CN(C)c1nc(N(C)C)nc(N(C)C)n1 [Altretamine] | 103.1 ± 0.68 | 108.4 ± 0.31 | 100 (inactive) | 113 (inactive)
CCCCCC=CCC1OC1C=CC(O)CC=CCCCC(=O)O (stereo not given) [Hepoxilin A3] | 107 | 102 | 93.8 (inactive) | 100 (inactive)
CC(C)c1cccc(C(C)C)c1N1C(=O)c2ccc(O)cc2C1=O | 60.4 | 59.5 | 119 (inactive) | 162 (active)
C=C1C(=CC=C2CCCC3(C)C2CCC3C(C)C=CC(O)C2CC2)CC(O)CC1O (stereo not given) [Calcipotriene] | 97.8 | 109 | 91.9 (inactive) | 115 (inactive)
C=C1CCC(O)CC1=CC=C1CCCC2(C)C1CCC2C(C)CCCC(C)(C)O (stereo not given) [Calcifediol] | 97.4 | 104 | 99.9 (inactive) | 120 (inactive)
CSc1ccc(C(=O)c2[nH]c(=O)[nH]c2C)cc1 [Enoximone] | 107 | 109 | 96.3 (inactive) | 105 (inactive)
COc1ccc2cc(OCC3(C(=O)O)CN(C(=O)c4ccc(F)cc4)C3)ccc2c1 | 105 | 103 | 93.7 (inactive) | 95.8 (inactive)
O=C(c1cc(O)c(O)c([N+](=O)[O-])c1)c1ccccc1F | 106 | 106 | 95.7 (inactive) | 99.2 (inactive)
FC(F)(F)c1cc(NC(=S)Nc2ccc(Br)cc2-c2nn[nH]n2)cc(C(F)(F)F)c1 | 90.3 | 85.6 | 90.2 (inactive) | 120 (inactive)
CC[C@H](C(=O)Nc1ccccc1N1CCCC1)c1ccccc1 [(2S)-2-Phenyl-N-[2-(1-pyrrolidinyl)phenyl]butanamide] | 101 | 103 | 96.1 (inactive) | 105 (inactive)

Compound | cell number [1] | cell number [2] | H1.0 immunofluorescence intensity [3] | H1.0 immunofluorescence intensity [4]
O=C1NC(=O)C(c2cnc3ccccn23)=C1c1cn2c3c(cc(F)cc13)CN(C(=O)N1CCCCC1)CC2 | 66.9 | 63 | 138 (active) | 176 (active)
Br.CN1C2CCC1CC(OC(=O)C(O)c1ccccc1)C2 (racemic) [DL-Homatropine hydrobromide] | 106 | 109 | 91.5 (inactive) | 85.8 (inactive)
Cl.O[Si](CCCN1CCCCC1)(c1ccc(F)cc1)C1CCCCC1 (stereo not given) [Hexahydro-sila-difenidol hydrochloride, p-fluoro analog] | 97.5 | 88.2 | 102 (inactive) | 105 (inactive)
O=c1c(-c2ccc(O)cc2)coc2cc(OC3OC(CO)C(O)C(O)C3O)cc(O)c12 (stereo not given) [Genistin] | 103 | 104 | 93 (inactive) | 86.4 (inactive)
CS(=O)(=O)Nc1ccc(-c2coc3cc(OCc4cccc(C(=O)O)c4)ccc3c2=O)cc1 | 101 | 109 | 90.9 (inactive) | 107 (inactive)
[Cl-].[Li+] [Lithium Chloride] | 101 | 109 | 92.2 (inactive) | 88 (inactive)
CC1=C(C(=O)Nc2cc3cn[nH]c3cc2F)C(c2ccc(C(F)(F)F)cc2)CC(=O)N1 (stereo not given) | 113 | 98.5 | 87.8 (inactive) | 107 (inactive)
N[C@H](CCC(=O)NCS(=O)(=O)O)C(=O)O [gamma-D-Glutamylaminomethylsulfonic acid] | 101 | 109 | 96.1 (inactive) | 93.6 (inactive)
CC(C)(C)c1nc2c3cc[nH]c(=O)c3c3cc(F)ccc3c2[nH]1 | 110 | 103 | 87 (inactive) | 101 (inactive)
CC(C=CC1=C(C)CCCC1(C)C)=CC=CC(C)=CC(=O)Nc1ccc(O)cc1 [4-Hydroxyphenylretinamide] | 89.9 | 112 | 95.7 (inactive) | 120 (inactive)
CCN(c1nc(N)c(C(=O)N=C(N)N)nc1Cl)C(C)C [5-(N-Ethyl-N-isopropyl)amiloride] | 103 | 95 | 97.2 (inactive) | 91 (inactive)
Cc1oc(-c2ccccc2)nc1CCC(=O)c1ccc(CC2SC(=O)[N-]C2=O)cc1.[Na+] (stereo not given) | 103 | 106 | 96.4 (inactive) | 102 (inactive)
Cl.O=C(O)C1=CCNCC1 [Isoguvacine hydrochloride] | 106 | 108 | 106 (inactive) | 98.2 (inactive)
CCOC(=O)C1=C(C)NC(C)=C(C(=O)OC)C1c1cccc(Cl)c1Cl (stereo not given) [Felodipine] | 102 ± 2.2 | 117.1 ± 0.85 | 86.3 (inactive) | 97.5 (inactive)
CN1CCc2cccc3c2C1Cc1ccc(O)c(O)c1-3.Cl [(R)-(-)-Apomorphine.HCl] | 98.4 | 98.9 | 89.1 (inactive) | 103 (inactive)
CN(C)CCCSc1ccccc1NC(=O)C=Cc1ccccc1 [Cinanserin] | 103 | 102 | 102 (inactive) | 107 (inactive)
Cc1ccccc1C(OCCN(C)C)c1ccccc1.Cl (stereo not given) [Orphenadrine hydrochloride] | 100 | 111 | 96.6 (inactive) | 97 (inactive)
Nc1ccc(C(=O)Nc2cccc(-c3nc(N4CCOCC4)c4oc5ncccc5c4n3)c2)cn1 [PIKfyve Inhibitor] | 63.9 | 56.2 | 112 (inactive) | 151 (active)
O=P(O)(O)C(O)(Cn1ccnc1)P(=O)(O)O [Zoledronic acid] | 99 | 89 | 94 (inactive) | 100 (inactive)
NC/C=C\C(=O)O [cis-4-Aminocrotonic acid] | 105 | 100 | 98.3 (inactive) | 88.1 (inactive)
CC(O)C(O)C1CNc2[nH]c(N)nc(=O)c2N1.Cl.Cl [(6R)-5,6,7,8-Tetrahydro-L-biopterin hydrochloride] | 105 | 110 | 89.2 (inactive) | 103 (inactive)
CCCCCC(O)C=CC=CCC=CC=CC(O)CCCC(=O)O (stereo not given) | 115 | 98.1 | 101 (inactive) | 86.5 (inactive)
CCN1C(=CC(C)=O)Sc2ccc(OC)cc21 [Cdc2-Like Kinase Inhibitor, TG003] | 97.3 | 112 | 89.5 (inactive) | 119 (inactive)
CC(=O)c1ccc2c(c1)[C@H](NC(=O)c1ccc(F)c(Cl)c1)[C@H](O)C(C)(C)O2 | 97.4 | 98 | 104 (inactive) | 99.5 (inactive)
CC(C)Cc1ccc(C(C)C(=O)O)cc1 (racemic) | 103 | 112 | 95.4 (inactive) | 97.7 (inactive)
